Numbering of substitutions follows the chain as printed.
How the values were obtained:
Test in all cases: yeast three-hybrid, YBZ-1, SC-Leu-His + 0.5 mM 3-AT, 4 days
Settings in all cases: tags: N-Gal4 AD-HA kept; label: inside an RPR1-promoter hybrid RNA with tandem MS2 sites; ssRNA
PUM1 PUF domain R3-EWL = PUM1 PUF domain R3-EWL (Homo sapiens, UniProt Q14671 828-1176, C935E;R936W;Q939L)
How it was run: (§1)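 The interaction score is the logarithmic change in variant frequency from input to selection. It uses log2, with a pseudocount of 1 for absent variants, and frequencies came from PCR-amplified, Illumina-sequenced repeat regions. The libraries were Pumilio-1 PUF domains randomized at the three base-contacting residues per repeat, co-expressed with matching RNA elements in strain YBZ-1 (LexA–MS2 coat fusion, HIS3 reporter). Plating lasted four days on SC-Leu (input) or SC-Leu-His + 0.5 mM 3-AT (selection).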

PUM1 PUF domain R6-TFK = biological target: T1, PUM1 PUF domain R6-TFK (Homo sapiens, UniProt Q14671 828-1176, N1043T;Y1044F;Q1047K)
T1 sequence: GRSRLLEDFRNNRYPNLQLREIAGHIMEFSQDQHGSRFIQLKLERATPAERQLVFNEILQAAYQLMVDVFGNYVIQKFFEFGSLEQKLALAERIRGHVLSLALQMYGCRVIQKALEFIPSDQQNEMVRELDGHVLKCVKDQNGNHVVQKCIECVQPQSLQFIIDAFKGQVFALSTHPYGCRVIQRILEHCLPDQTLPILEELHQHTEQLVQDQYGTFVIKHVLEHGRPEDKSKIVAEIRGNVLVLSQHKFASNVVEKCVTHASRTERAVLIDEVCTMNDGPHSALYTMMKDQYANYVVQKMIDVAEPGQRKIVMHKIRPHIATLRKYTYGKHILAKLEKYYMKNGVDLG
How it was run: as §1

PUM1 PUF domain R6-HFF = biological target: T2, PUM1 PUF domain R6-HFF (Homo sapiens, UniProt Q14671 828-1176, N1043H;Y1044F;Q1047F)
T2 sequence: T1 sequence with T216H, K220F
How it was run: as §1

PUM1 PUF domain R4-VLY = PUM1 PUF domain R4-VLY (Homo sapiens, UniProt Q14671 828-1176, N971V;H972L;Q975Y)
How it was run: as §1

PUM1 PUF domain R6-AWE = biological target: T3, PUM1 PUF domain R6-AWE (Homo sapiens, UniProt Q14671 828-1176, N1043A;Y1044W;Q1047E)
T3 sequence: T1 sequence with T216A, F217W, K220E
How it was run: as §1

PUM1 PUF domain R2-IWE = PUM1 PUF domain R2-IWE (Homo sapiens, UniProt Q14671 828-1176, N899I;Y900W;Q903E)
How it was run: as §1

PUM1 PUF domain R1-NLV = PUM1 PUF domain R1-NLV (Homo sapiens, UniProt Q14671 828-1176, S863N;R864L;Q867V)
How it was run: as §1

PUM1 PUF domain R8-YYF = PUM1 PUF domain R8-YYF (Homo sapiens, UniProt Q14671 828-1176, N1122Y;Q1126F)
How it was run: as §1

PUM1 PUF domain R1-HFK = PUM1 PUF domain R1-HFK (Homo sapiens, UniProt Q14671 828-1176, S863H;R864F;Q867K)
How it was run: as §1

GGCUAGAACUAGUGGAUCCCCCGGCGCCCGGCGGCUCGAGCCCGGGUAAGUGUAAAUAGUCUGCAUGCCGCCGGGCGCCAUGCCUGCAGGUCGACUCUAGAAAACAUG
binding signal (PUM1 PUF domain R3-EWL): 5.03 log2 enrichment (interaction score) | binding signal (PUM1 PUF domain R6-TFK): 7.02 log2 enrichment (interaction score) | binding signal (PUM1 PUF domain R6-HFF): 4.43 log2 enrichment (interaction score) | binding signal (PUM1 PUF domain R4-VLY): 4.53 log2 enrichment (interaction score)

GGCUAGAACUAGUGGAUCCCCCGGCGCCCGGCGGCUCGAGCCCGGGUAAGUGUAAUUAGUCUGCAUGCCGCCGGGCGCCAUGCCUGCAGGUCGACUCUAGAAAACAUG
binding signal (PUM1 PUF domain R3-EWL): 4.51 log2 enrichment (interaction score)

GGCUAGAACUAGUGGAUCCCCCGGCGCCCGGCGGCUCGAGCCCGGGUAAGUGAAAAUAGUCUGCAUGCCGCCGGGCGCCAUGCCUGCAGGUCGACUCUAGAAAACAUG
binding signal (PUM1 PUF domain R6-AWE): 7.15 log2 enrichment (interaction score) | binding signal (PUM1 PUF domain R6-TFK): 2.81 log2 enrichment (interaction score)

GGCUAGAACUAGUGGAUCCCCCGGCGCCCGGCGGCUCGAGCCCGGGUAAGUGGAAAUAGUCUGCAUGCCGCCGGGCGCCAUGCCUGCAGGUCGACUCUAGAAAACAUG
binding signal (PUM1 PUF domain R6-AWE): 4.11 log2 enrichment (interaction score)

GGCUAGAACUAGUGGAUCCCCCGGCGCCCGGCGGCUCGAGCCCGGGUAAGUGUAAAAAGUCUGCAUGCCGCCGGGCGCCAUGCCUGCAGGUCGACUCUAGAAAACAUG
binding signal (PUM1 PUF domain R2-IWE): 4.65 log2 enrichment (interaction score)

GGCUAGAACUAGUGGAUCCCCCGGCGCCCGGCGGCUCGAGCCCGGGUAAGUGUAAAUUGUCUGCAUGCCGCCGGGCGCCAUGCCUGCAGGUCGACUCUAGAAAACAUG
binding signal (PUM1 PUF domain R1-NLV): 2.72 log2 enrichment (interaction score)

GGCUAGAACUAGUGGAUCCCCCGGCGCCCGGCGGCUCGAGCCCGGGUAAGCGUAAAUAGUCUGCAUGCCGCCGGGCGCCAUGCCUGCAGGUCGACUCUAGAAAACAUG
binding signal (PUM1 PUF domain R8-YYF): 5.85 log2 enrichment (interaction score)

GGCUAGAACUAGUGGAUCCCCCGGCGCCCGGCGGCUCGAGCCCGGGUAAGUGUAAAUCGUCUGCAUGCCGCCGGGCGCCAUGCCUGCAGGUCGACUCUAGAAAACAUG
binding signal (PUM1 PUF domain R1-HFK): 2.71 log2 enrichment (interaction score)

From publication PMC8384837, “Expanding the binding specificity for RNA recognition by a PUF domain”
